This is a sample that favours compounds with a hit; in the whole collection about 9.3% have one here.
NPC1 prom act: qHTS Assay for NPC1 Promoter Activators; 320,000 tested, 2.4% active; Potency, µM (titrated, usually from 9.22 µM), usual class: activators; AID 485313, 2010; Huh7 NPC1 promoter luciferase reporter, 24 h; also: nearly all actives have a fitted effect of over 60% in size
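Quantitative HTS used a cell-based reporter: Huh7 cells stably bearing the NPC1 promoter upstream of luciferase were treated with compounds for 24 h, and promoter activation was read as luminescence.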
SMN2 splice up: qHTS Assay for Enhancers of SMN2 Splice Variant Expression | HEK293 SMN2-luciferase splicing reporter, luminescence, 30-36 h | Potency, µM (doses to about 46.1 µM), usual class: activators | 210,000 tested, 2.8% active | AID 1458, 2008; also: nearly all actives have a fitted effect of over 55% in size
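HEK293 cells carry an SMN2 […]–luciferase reporter in which exon 7 inclusion puts luciferase in frame. Cells were plated 10-12 h before compound addition, then incubated 30-36 h at 37C. ONE-Glo luminescence was read; sodium butyrate at 4.5 mM final served as control.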
FLuc counter: qHTS profiling assay for firefly luciferase inhibitor/activator using purifed enzyme and Km concentrations of substrates (counterscreen for miR-21 project); 360,000 tested, 6.9% active; Luciferin 4-monooxygenase (Photinus pyralis), P08659; purified FLuc, Km substrates, luminescence inhibition; Potency, µM (doses to about 57.5 µM), usual class: inhibitors; also: nearly all actives have a fitted effect of over 55% in size
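Biochemical qHTS of compounds, final roughly 60 µM downward over six points, against 10 nM purified firefly luciferase using Km concentrations of substrates (10 uM D-luciferin, 10 uM ATP) in Tris acetate pH 7.5 buffer; luminescence output.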
ELG1 repair inh: qHTS screen for small molecules that inhibit ELG1-dependent DNA repair in human embryonic kidney (HEK293T) cells expressing luciferase-tagged ELG1; HEK293T ELG1-luciferase reporter, luminescence, 16 h; DNA damage induced by 5-fluorouridine; Potency, µM (top dose mostly 46.1 µM), actives largely listed as inhibitors; 330,000 tested, 2.3% active; AID 504467, 2011; also: nearly all actives have a fitted effect of over 55% in size
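HEK293T cells expressing luciferase-tagged ELG1 (2,000/well) received 5-Fluorouridine plus compound or DMSO for 16 hr at 37 °C. Luciferase was read by ONE-Glo luminescence after 30 min at room temperature.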
ELG1 genotoxic: qHTS screen for small molecules that induce genotoxicity in human embryonic kidney (HEK293T) cells expressing luciferase-tagged ELG1; HEK293T ELG1-luciferase reporter, luminescence, 16 h; Potency, µM (titrated, usually from 46 µM), most hits filed as activators; 330,000 tested, 1.3% active; also: nearly all actives have a fitted effect of over 60% in size
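Quantitative HTS format in 1536-well plates. HEK293T ELG1-luciferase reporter cells receive test compound and are incubated 16 hr at 37 °C, 5% CO2; ONE-Glo added, 30 min room temperature, then luminescence read.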
Rab9 promoter act: qHTS Assay for Rab9 Promoter Activators. Huh7 Rab9 promoter-luciferase reporter, luminescence, 24 h. Potency, µM (highest dose often 9.22 µM), hits mostly activators. 320,000 tested, 2.8% active. AID 485297, 2010; also: nearly all actives have a fitted effect of over 60% in size
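Huh7 reporter line, Rab9 promoter upstream of luciferase. Compound exposure 24 h at 37 °C in reduced-serum medium with 10% FBS. Read-out: luminescence.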
ELG1 FLuc counter: qHTS screen for small molecules that inhibit ELG1-dependent DNA repair: Hit Confirmation in Cell-Based Luciferin Assay. AID 624247, 2012. cell-free firefly luciferase luminescence counter-screen, ViewLux. 350 tested, 3% active. Potency, µM (doses to about 46.1 µM), hits mostly inhibitors. shares compounds with ELG1 repair inh
ELG1 Luc conf: HTS assay for small molecules that inhibit ELG1-dependent DNA repair in human embryonic kidney (HEK293T) cells expressing luciferase-tagged ELG1: Hit Confirmation. 670 tested, 68% active. HEK293T ELG1-luciferase levels, luminescence; cells co-treated with 5-fluorouridine. AID 624248, 2012. Potency, µM (doses to about 46.1 µM), hits mostly inhibitors. shares compounds with ELG1 repair inh; also: nearly all actives have a fitted effect of over 55% in size
Target sequence (Q96QE3 whole entry, looked up): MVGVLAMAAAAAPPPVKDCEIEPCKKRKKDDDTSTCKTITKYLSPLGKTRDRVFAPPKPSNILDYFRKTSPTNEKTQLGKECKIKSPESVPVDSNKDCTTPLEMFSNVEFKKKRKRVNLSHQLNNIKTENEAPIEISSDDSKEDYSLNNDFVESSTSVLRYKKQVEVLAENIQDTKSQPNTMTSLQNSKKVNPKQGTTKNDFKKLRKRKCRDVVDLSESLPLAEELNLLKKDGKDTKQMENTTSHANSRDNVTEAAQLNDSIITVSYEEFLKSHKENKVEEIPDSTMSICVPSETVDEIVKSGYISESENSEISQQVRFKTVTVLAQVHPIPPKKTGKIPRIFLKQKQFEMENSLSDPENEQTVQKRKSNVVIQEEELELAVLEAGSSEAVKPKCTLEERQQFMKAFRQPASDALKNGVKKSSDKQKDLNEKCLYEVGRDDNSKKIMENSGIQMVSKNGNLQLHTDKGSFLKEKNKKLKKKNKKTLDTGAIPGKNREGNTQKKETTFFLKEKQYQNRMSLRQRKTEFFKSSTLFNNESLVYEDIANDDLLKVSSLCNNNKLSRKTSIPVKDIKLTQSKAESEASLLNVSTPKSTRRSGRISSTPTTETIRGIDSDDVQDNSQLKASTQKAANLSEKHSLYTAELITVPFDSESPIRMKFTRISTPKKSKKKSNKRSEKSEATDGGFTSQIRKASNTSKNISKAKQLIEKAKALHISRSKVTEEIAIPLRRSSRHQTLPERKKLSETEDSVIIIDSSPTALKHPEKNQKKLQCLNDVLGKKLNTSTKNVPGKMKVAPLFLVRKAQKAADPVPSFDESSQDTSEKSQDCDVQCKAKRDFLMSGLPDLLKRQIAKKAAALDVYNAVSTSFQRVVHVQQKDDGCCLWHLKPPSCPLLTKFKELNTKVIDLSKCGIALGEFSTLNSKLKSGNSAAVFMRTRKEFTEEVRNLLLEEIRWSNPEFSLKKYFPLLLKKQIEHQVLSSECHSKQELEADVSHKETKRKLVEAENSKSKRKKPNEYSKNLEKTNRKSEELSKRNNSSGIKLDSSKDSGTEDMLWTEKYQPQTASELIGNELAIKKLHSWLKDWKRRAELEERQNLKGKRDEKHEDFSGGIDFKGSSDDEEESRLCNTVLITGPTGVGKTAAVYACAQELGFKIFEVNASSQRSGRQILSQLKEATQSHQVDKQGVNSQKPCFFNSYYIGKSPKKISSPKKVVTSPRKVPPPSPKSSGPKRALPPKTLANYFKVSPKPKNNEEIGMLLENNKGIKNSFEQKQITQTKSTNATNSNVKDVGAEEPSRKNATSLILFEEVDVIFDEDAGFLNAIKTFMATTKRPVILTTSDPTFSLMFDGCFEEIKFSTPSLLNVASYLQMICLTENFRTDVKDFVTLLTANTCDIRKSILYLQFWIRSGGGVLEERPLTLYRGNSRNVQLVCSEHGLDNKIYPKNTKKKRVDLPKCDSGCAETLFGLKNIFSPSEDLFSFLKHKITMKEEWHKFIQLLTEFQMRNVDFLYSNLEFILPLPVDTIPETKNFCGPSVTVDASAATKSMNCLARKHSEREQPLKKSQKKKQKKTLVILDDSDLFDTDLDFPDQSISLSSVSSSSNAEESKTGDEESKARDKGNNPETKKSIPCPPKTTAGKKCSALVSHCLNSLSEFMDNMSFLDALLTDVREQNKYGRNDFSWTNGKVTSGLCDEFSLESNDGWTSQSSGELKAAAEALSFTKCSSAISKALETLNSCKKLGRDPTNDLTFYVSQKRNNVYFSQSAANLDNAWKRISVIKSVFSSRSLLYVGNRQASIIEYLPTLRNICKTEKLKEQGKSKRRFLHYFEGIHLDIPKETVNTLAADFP
ELG1 MMS Luc: confirmation of human ELG1 repair inhibitors, MMS stimulated; 670 tested, 53% active; Potency, µM (highest dose often 46.1 µM), usual class: inhibitors; shares compounds with ELG1 repair inh; HEK293T luciferase-tagged ELG1 level, MMS stimulated; AID 624249; also: nearly all actives have a fitted effect of over 60% in size
ELG1 5FU viab: qHTS screen for small molecules that inhibit ELG1-dependent DNA repair: Hit Confirmation with 5FU Viability; shares compounds with ELG1 repair inh; cell viability with 5-FU, ELG1-dependent repair; Potency, µM (highest dose often 46.1 µM), hits mostly cytotoxic; 670 tested, under 10 active; AID 624250, 2012;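 also: ELG1-luc HEK293T cells cotreated with 5-fluorouridine at 10 µM final; viability measured 16 h after compound addition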
ELG1 MMS viab: qHTS screen for small molecules that inhibit ELG1-dependent DNA repair: Hit Confirmation with MMS Viability; shares compounds with ELG1 repair inh; Cell viability with MMS, ELG1-dependent DNA repair; Potency, µM (highest dose often 46.1 µM), most hits filed as cytotoxic; 670 tested, 33% active;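 also: ELG1-luc HEK293T cells co-treated with 10 µM MMS; viability read 16 h after compound addition; nearly all actives have a fitted effect of over 60% in size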
Cell viab unstim: qHTS screen for small molecules that inhibit ELG1-dependent DNA repair: Hit Confirmation with Unstimulated Viability Assay. shares compounds with ELG1 repair inh. cell viability counter-screen, unstimulated, luminescence. Potency, µM (highest dose often 45.9 µM), actives largely listed as cytotoxic. 900 tested, 8% active;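 also: compound exposure lasted 16 hours before reading; nearly all actives have a fitted effect of over 55% in size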
FLuc biochem: qHTS screen for small molecules that inhibit ELG1-dependent DNA repair: Hit Confirmation in Biochemical Luciferin Assay; purified firefly luciferase, luminescence counter-screen; 350 tested, 10% active; AID 624253, 2012; shares compounds with ELG1 repair inh; Potency, µM (titrated, usually from 57.5 µM), hits mostly inhibitors
A number is an active result; - = inactive; ? = inconclusive; . = no result given; [ ] = dose if it differs, or a comment. Calls follow the shape of the dose curve; as a rule, active = well fitted curve in the direction sought with a large enough effect; inconclusive = small, poorly fitted or top-dose-only effect, or another doubt; inactive = no such curve, though single readings can be large; an effect the other way counts as inactive or inconclusive.

SMILES	NPC1 prom act	SMN2 splice up	FLuc counter	ELG1 repair inh	ELG1 genotoxic	Rab9 promoter act	ELG1 Luc conf	ELG1 MMS Luc	ELG1 5FU viab	ELG1 MMS viab	Cell viab unstim	others
CCCC1(C(=O)OC)NC(c2cc(OC)c(OC)c(OC)c2)C2C(=O)N(CC)C(=O)C21 (stereo unspecified)	-	-	-	-	-	-	.	.	.	.	.
COc1ccc(C(CNc2ccc(C(F)(F)F)cn2)N(C)C)cc1OC (stereo unspecified)	-	.	-	-	-	-	.	.	.	.	.
COc1cc(C(=O)Nc2ccccc2C(=O)Nc2ccccn2)cc(OC)c1OC	-	.	-	2µM	-	-	3.5µM	13µM	?	?	?
Fc1ccccc1-c1csc(=Nc2cccnc2)n1CC1CCCO1 (stereo unspecified)	-	-	-	?	-	-	?	22µM	-	16µM	?	ELG1 FLuc counter=-;FLuc biochem=-
O=C(OCCN1C(=O)c2ccccc2C1=O)c1cnccn1	-	-	-	-	-	-	.	.	.	.	.
O=C(Nc1cccc(F)c1)NC1CC2CCCC(C1)N2C1CC1 (stereo unspecified)	-	-	-	-	-	-	.	.	.	.	.
Cc1csc2c(N3CCN(C(=O)NC(C)(C)C)CC3)ncnc12	-	.	-	?	-	-	.	.	.	.	.
N#C/C(=C\c1cccc([N+](=O)[O-])c1)C(=O)Nc1cccnc1	-	-	-	-	-	-	.	.	.	.	.
O=C(Nc1ccc2nc(-c3cccs3)[nH]c2c1)c1cccs1	-	-	-[2.3 µM]	?	-	-	.	.	.	.	.
C[C@@H](CCc1ccc(O)cc1)NCCc1ccc(O)c(O)c1	.	-	.	.	.	.	.	.	.	.	.
COc1cc(C(=O)Oc2ccccc2/C=N/NC(=O)c2ccc(C)c(Cl)c2)cc(OC)c1OC	-	-	-	4.6µM	?	-	2.8µM	?	?	-	-

High-throughput results as filed in PubChem.
